# Experimental data reported in PubChem BioAssay (NCI).
# This is part of a sample that, as a whole, favours compounds with a hit. Of some 83,000 tested, about 20% had one in any assay.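 The test compound was applied at a single concentration to cells in 96-well plates for 48 hours, and percent growth was recorded.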 A number with no mark means an inactive call. The source made the active and inactive calls. How the source made its calls: active means growth percent below 10; inactive means the rest.
# Tests used:
# Assay in all cases: NCI-60 one-dose screen, 48 h (100 = growth as untreated, 0 = no growth, -100 = all killed)
# Settings in all cases: 10 µM
# NCI-H23 lung = test system: NCI-H23 lung
# NCI-H226 lung = test system: NCI-H226 lung
# NCI-H322M lung = test system: NCI-H322M lung
# HOP-62 NSCLC = test system: HOP-62 NSCLC
# NCI-H460 lung = test system: NCI-H460 lung
# HOP-92 NSCLC = test system: HOP-92 NSCLC
# NCI-H522 lung = test system: NCI-H522 lung
# A549/ATCC NSCLC = test system: A549/ATCC NSCLC
# 786-0 renal = test system: 786-0 renal
# COLO 205 colon = test system: COLO 205 colon
Compound,growth (NCI-H23 lung),growth (NCI-H226 lung),growth (NCI-H322M lung),growth (HOP-62 NSCLC),growth (NCI-H460 lung),growth (HOP-92 NSCLC),growth (NCI-H522 lung),growth (A549/ATCC NSCLC),growth (786-0 renal),growth (COLO 205 colon) [%]
Nc1ccc(CC(=O)O)c(N)c1,92.3%,92%,97.6%,102%,103%,94.5%,99.3%,99.7%,107%,
O=C(c1ccc(Cl)cc1)c1ccccc1Cl,91.2%,99.9%,97.9%,93.7%,103%,78.2%,90.7%,95.1%,93.6%,
CCCCCCCCCCCCCCCCC1CC(=O)OC1=O (stereo not drawn),107%,103%,114%,95.2%,118%,125%,98.6%,98.5%,,
O=C(CCNNC(=O)c1ccncc1)NCc1ccccc1,95.8%,90.7%,110%,98.3%,102%,97.8%,58.2%,104%,107%,
COC(=O)/C=C1\Sc2cc(F)ccc2NC1=O,95.7%,101%,100%,96.5%,112%,82.4%,107%,95.7%,94.3%,
Cc1cc(C)c(N)c(S(=O)(=O)O)c1,92%,96.4%,108%,91.8%,102%,99%,97%,114%,97.2%,
Cc1cccc(C(=O)N(C(C)C)C(C)C)c1,102%,87.7%,104%,86.4%,99.2%,79.6%,79.9%,86.3%,99.7%,
c1c(-c2cc(C3CC3)[nH]n2)n[nH]c1C1CC1,94.3%,95.2%,94.8%,98.6%,83.4%,89%,79%,88.8%,94.3%,102
CN(C)CCC(=O)c1ccc(O)cc1,97%,99%,106%,107%,103%,98.5%,102%,103%,108%,
Nc1ccccc1C(=O)Nc1ccc(Cl)cc1Cl,92.6%,96.1%,106%,86.6%,104%,67.2%,78.5%,102%,107%,
Cc1cc2nc(CC(=O)c3ccccc3)c(=O)[nH]c2cc1C,84%,87%,98.7%,96.2%,97.9%,88.5%,81.2%,105%,98.3%,
O=C(NN=C1CCCCC1)C(=O)NN=C1CCCCC1,105%,101%,124%,98.1%,117%,101%,98.7%,116%,105%,
CC1(C)N=C(N)N=C(N)N1c1cccc(Br)c1,20.8%,58.8%,46.9%,15.4%,18.2%,83%,52.5%,30.6%,10.3%,
CCN(CC)c1ccc2nc3ccc(=[N+](CC)CC)cc-3oc2c1,-46.2% (active),-46.9% (active),10.7%,1.25% (active),6.72% (active),15.7%,-29.6% (active),18.5%,34.9%,
CC(C)NC(=O)OCc1c(COC(=O)NC(C)C)c(-c2ccc(Cl)c(Cl)c2)n2c1SCC2,38.6%,-43.7% (active),51.4%,28.7%,13.3%,50.8%,32%,55.3%,19%,53.6
CCOc1ccc(I)cc1,96.7%,103%,120%,107%,108%,90.3%,105%,104%,109%,
O=C(O)C(c1ccccc1)C(O)c1ccccc1 (stereo not drawn),104%,77.8%,97.6%,101%,106%,93%,96.1%,90.8%,107%,
O=[N+]([O-])c1ccc(N=Nc2ccccc2)cc1,90.4%,89.4%,80%,96.4%,120%,94%,81.1%,89%,92%,
CCCCNC1(C#N)CCN(Cc2ccccc2)CC1,86.8%,104%,98.8%,87%,110%,90.4%,84.9%,110%,84.5%,
Oc1ccccc1-c1nnco1,94.9%,93.1%,89.9%,81.5%,104%,97%,91%,98.9%,90.6%,103
CC(=O)Oc1ccc(Br)cc1C(=O)O,98.6%,99%,101%,86.9%,106%,97.8%,91.4%,103%,97.4%,

Compound,growth (NCI-H23 lung),growth (NCI-H226 lung),growth (NCI-H322M lung),growth (HOP-62 NSCLC),growth (NCI-H460 lung),growth (HOP-92 NSCLC),growth (NCI-H522 lung),growth (A549/ATCC NSCLC),growth (786-0 renal),growth (COLO 205 colon) [%]
S=C(Nc1ccccc1)N1CCCCC1,99.9%,89.6%,99%,90.9%,110%,93.3%,94.9%,99.2%,102%,
O=c1cc2oc3cc(O)c(O)cc3c(-c3ccccc3O)c-2cc1O,82.4%,87%,57.5%,63%,96%,7.48% (active),66.8%,108%,57.2%,
CN(C)c1ccc(S(=O)(=O)O)cc1,103%,96.6%,116%,91.1%,109%,85.8%,101%,105%,110%,102
Cc1cc(N)c(S(=O)(=O)O)c(N)c1,97%,99.6%,101%,94.9%,104%,47.1%,87.9%,109%,105%,
O=[N+]([O-])c1ccc(Sc2ccncn2)c([N+](=O)[O-])c1,60%,55.3%,106%,92.4%,99.3%,103%,-62.2% (active),122%,69.7%,
CC(=O)CC(=O)N(C)C,102%,94.5%,101%,98.8%,104%,81.8%,88.5%,101%,97.8%,115
CC(=O)N(C)c1ccc([N+](=O)[O-])cc1,101%,105%,114%,111%,117%,94.5%,106%,106%,105%,114
CC1CCC(C(=O)O)N1 (stereo not drawn),89.2%,97.3%,95.2%,93.9%,115%,102%,91.3%,99.4%,100%,
CC1(C)N=C(N)N=C(N)N1c1ccc(Cl)cc1,37.2%,76.1%,59.2%,36.9%,18.3%,132%,46.6%,27.4%,17.7%,
COc1cc(C(=O)N/N=C/c2cccc([N+](=O)[O-])c2)cc(OC)c1OC,61.7%,77.8%,87.2%,77.1%,18.5%,70.7%,19.6%,65.7%,78.2%,
Cc1ccc(/C=C2\SC(=S)N(c3ccc(F)cc3)C2=O)o1,88.3%,72.4%,90.2%,83.1%,33.7%,87.6%,70.6%,87.5%,40.2%,
CCOC(=O)c1ccc(Nc2sc(C(=O)c3cccc([N+](=O)[O-])c3)c(N)c2C#N)cc1,34.2%,41%,55%,27.3%,4.75% (active),43%,5.23% (active),48.3%,24.7%,
CCC(O)CC(CC)CO (stereo not drawn),101%,102%,110%,108%,94.3%,98.8%,117%,105%,106%,
CN(C)CCN(C)CC(C)(C)C(=O)/C=C/c1ccc(Cl)cc1,5.94% (active),-3.14% (active),5.34% (active),3.79% (active),-14.9% (active),-24.9% (active),-62.6% (active),8.12% (active),-22.5% (active),
CS(=O)CC1=NC(=N)N=C1CS(C)=O (stereo not drawn),100%,102%,101%,100%,106%,103%,99.9%,97.5%,102%,
CC(C)C(C#N)(C(C)C)C(C)C,104%,104%,107%,101%,102%,95.5%,92%,97.1%,113%,
CCOC(=O)C(C#N)Cc1ccccc1 (stereo not drawn),105%,112%,116%,116%,117%,101%,111%,109%,109%,123
CCOc1ccccc1/C=N/Nc1nc2ccccc2o1,91.8%,103%,113%,97.2%,102%,87.9%,110%,98.6%,116%,121
COc1cc2c(cc1O)CC[C@@H]1C2CC[C@@]2(C)C1CC[C@@H]2O (stereo partly drawn),406%,57.7%,53.5%,33.3%,8.58% (active),79.8%,1.84% (active),13.9%,36%,82.5
CC(C)CCCC(=O)O,106%,101%,93.4%,102%,102%,73.9%,103%,105%,116%,112
CN(C)c1ccc2oc(=O)c3ccccc3c2c1,98.3%,81.3%,94.8%,78%,97.3%,68.3%,97.1%,105%,79.5%,119

Compound,growth (NCI-H23 lung),growth (NCI-H226 lung),growth (NCI-H322M lung),growth (HOP-62 NSCLC),growth (NCI-H460 lung),growth (HOP-92 NSCLC),growth (NCI-H522 lung),growth (A549/ATCC NSCLC),growth (786-0 renal),growth (COLO 205 colon) [%]
CC1(C)S(=O)(=O)OCCOS1(=O)=O,103%,102%,100%,98.4%,105%,83.8%,99.6%,92%,102%,116
CC1Cc2ccccc2O1 (stereo not drawn),98.6%,107%,131%,108%,109%,109%,114%,103%,109%,110
COc1ccc(C2OC(N)=C(O)C2=O)cc1OC (stereo not drawn),102%,97.5%,102%,105%,110%,98%,93.6%,118%,101%,125
O=C1NC(=O)C2C(=O)NC(=O)C1C21CCc2ccccc21 (stereo not drawn),91.8%,87.7%,106%,94.3%,115%,89.5%,97.4%,103%,101%,125
CCOc1ccc2[nH]c(=S)sc2c1,94.4%,109%,105%,99.1%,110%,82.2%,104%,103%,99.7%,112
c1csc(-c2cc(-c3cc(-c4cccs4)[nH]n3)n[nH]2)c1,91%,79.1%,94.4%,88.3%,107%,93.6%,88.9%,107%,98.9%,114
COS(=O)(=O)c1ccc(Br)cc1,97.6%,101%,118%,95.6%,115%,98.1%,104%,103%,111%,104
c1ccc(Sc2ccccc2)cc1,105%,103%,118%,104%,106%,90.9%,139%,96.6%,113%,115
CCOc1ccc(/C=C/C(=O)c2ccccc2)cc1,106%,114%,132%,102%,103%,82.6%,76.9%,97.5%,89.8%,116
CCOC(=O)c1[nH]c(C)c(C(C)=O)c1C,94.2%,103%,101%,89.7%,103%,51%,83.8%,105%,83.5%,115
Cc1ccc(C)n1-c1ccsc1C(=O)NNC(=O)CCl,85.1%,80.1%,99.7%,101%,101%,97.4%,79.5%,96.6%,80.4%,122
CCS(=O)(=O)CCCl,101%,114%,97.1%,105%,109%,92.3%,90%,97.4%,105%,126
O=C(CS)Nc1ccc2ccccc2c1,111%,121%,127%,120%,97.6%,101%,118%,122%,105%,112
Cc1cc(NC(=O)CSCC(=O)O)no1,102%,110%,96.7%,96.3%,110%,107%,101%,97.2%,103%,110
CCOC(=O)C1=C(C)NC(=O)NC1c1cccs1 (stereo not drawn),98.4%,110%,111%,109%,118%,107%,101%,94.8%,106%,107
CCCCCCCCCCCCCC(=O)Oc1ccc[nH]c1=O,105%,92.7%,87%,94.1%,105%,84.9%,90.7%,89.4%,89.7%,112
O=C(Cc1nc2ccc([N+](=O)[O-])cc2nc1CC(=O)c1ccccc1)c1ccccc1,43.9%,68%,61%,79.8%,52.9%,71.5%,31.5%,58.8%,42%,91.3
Cc1nc2c(ccc3ccccc32)s1,98%,109%,116%,103%,115%,93.7%,103%,98.6%,101%,110
Cc1cc2nc(CC(=O)c3cccc([N+](=O)[O-])c3)c(=O)[nH]c2cc1C,80.3%,90.7%,93.8%,101%,87.6%,74.9%,70.4%,97.9%,85.5%,110
Cc1cc(=O)cc(C)n1-c1ccccc1,96.5%,96.3%,106%,99.6%,107%,90.6%,102%,99.1%,90%,106
OCCN(CCO)C(=S)S,102%,103%,103%,108%,112%,109%,101%,94%,101%,114
